# The list is not random: actives were taken first. Their share in the collection is about 3.5%.
# FBW7 act – human FBW7 E3 ligase activation, primary screen. Q969H0. AlphaScreen FBW7–phospho-cyclin E peptide binding, activator screen. normalized activity (activation), % at 26.1 µM. 650,000 compounds, 0.13% hits. AID 1259310; in the data active means normalized activity above about 1.9%;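 further: purified mutant Fbw7 with reduced substrate affinity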
# GPR151 ag – human GPR151 activation; Q8TDV0; PathHunter beta-arrestin GPR151 cells, luminescence; activation, % at 11.2 µM; 650,000 compounds, 1% hits; AID 1508602; in the data active means activation above about 4.9%;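 further: 0% = median of compound wells and 100% = cells with positive control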
# TEAD-YAP block – TEAD-YAP interaction inhibition | HEK-TIYL cells, TEAD-Gal4/YAP UAS-luciferase luminescence | inhibition, % at 9.12 µM | 640,000 compounds, 1.4% hits | AID 1259422; in the data active means inhibition above about 32%;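 further: 0% = median of test compound wells and 100% = reference inhibitor wells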
# MITF inh – blocks human microphthalmia-associated transcription factor; 650,000 compounds, 0.91% hits; O75030; inhibition, % at 2.6 µM; AID 1259374; AlphaScreen MITF homodimerization, bead proximity signal; in the data active means inhibition above about 50%;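 further: 0% = vehicle wells with protein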
# GPR151 confirm – confirmation of human GPR151 activators. shares compounds with GPR151 ag. GPR151 PathHunter beta-arrestin cells, luminescence, 90 min; % of EA-reagent control over plate median. activation, % at 11.2 µM. 6,700 tested, under 10 active. AID 1508609;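 active means mean percent activation across replicates above the confirmation screen cutoff of 4.91%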
# GPR119 counter – activates human GPR119 in a GPR151 counter-screen. shares compounds with GPR151 ag. GPR119 PathHunter beta-arrestin cells, luminescence, 90 min; 0 = compound-well median, 100 = enzyme-acceptor control. activation, % at 11.2 µM. 6,700 compounds, 0.3% hits. AID 1508611;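 active means mean percent activation in the counterscreen above 29.09%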;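 further: counterscreen on off-target GPR119 to flag nonselective hits from the GPR151 activator screen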
# Starred values were filed as active, the others as inactive; x = no result given.
SMILES,FBW7 act,GPR151 ag,TEAD-YAP block,MITF inh,GPR151 confirm,GPR119 counter
O=C(Cn1c(-c2ccccn2)nc2ccccc21)N1CCCCC1,1,-3,2,1,x,x
Cc1cc(F)ccc1NC(=O)CCNc1c(N2CCCC2)c(=O)c1=O,0,5.0*,-3,14,0,-13
CCC(=O)Nc1ccc(NC(=O)C(=O)/C=C(\O)c2ccc(C)cc2)cc1,0,1,-11,3,x,x
Oc1c(C(Nc2nccs2)c2cccs2)ccc2cccnc12 (centres undefined),-1,-2,26,33,x,x
COc1ccc(CCNc2cc(-c3ccc(N4CCN(C)CC4)cc3)ncn2)cc1,0,6.9*,-16,14,0,1
CC1CCCCN1C(=O)CCc1nc(-c2ccc(Cl)cc2)no1 (centres undefined),0,6.7*,-16,-1,0,-14
O=C(NC1CCCCC1)c1ccc(CSc2ccc(Cl)cc2)cc1,0,0,-4,-7,x,x
CCOc1cccc(/C=C2/SC(=S)N(CCC(=O)O)C2=O)c1,0,4.9*,8,1,0,-7
O=S(=O)(CCOc1nc2cc(Cl)ccc2cc1CNC1CCOC1)c1ccccc1 (centres undefined),0,6.8*,1,14,0,12
COc1ccc(CCn2ccc(-c3sc(NCc4ccco4)nc3C)n2)cc1,0,8.0*,2,-2,0,0
Fc1ccc2c(c1)nc(NC1CCCCC1)c1nccn12,0,5.1*,2,0,-1,-2
COc1cc([N+](=O)[O-])ccc1-c1ccc(C(=O)Nc2cc(Cl)cc(Cl)c2)o1,0,-1,4,-4,x,x
Cc1sc2nc(SCC(=O)NC3CCCC3)nc(N)c2c1C,0,0,-5,-1,x,x
CCOC(=O)c1ccc(NC(=O)CN2C(=O)C3C4C=CC(C5CC45)C3C2=O)cc1 (centres undefined),1,7.0*,5,25,1,4
CC(C)=CC(=O)N1CCC(Oc2ccc(C(=O)NCCc3ccccc3)cc2)CC1,0,-1,-7,2,x,x
CCC(C)c1ccccc1OCCON1C(=O)CCC1=O (centres undefined),0,7.1*,8,-21,2,2
O=C(Nc1ccc(C(F)(F)F)cc1)c1cc(S(=O)(=O)NCc2ccccc2Cl)ccc1F,0,3,12,-1,x,x
CCOc1ccc(N2CCn3c2nnc(C(=O)NCc2ccc(Cl)cc2)c3=O)cc1,0,5.0*,0,4,0,-11
O=C(COC(=O)c1ccco1)Nc1ccc2c(c1)OCO2,0,5.5*,-3,-9,1,4
Cc1ccc(N2C(=O)CN(S(C)(=O)=O)CC2(C)C(=O)NC2CCCCC2)cc1C (centres undefined),0,5.1*,1,3,1,-9
N#C/C(=C\c1c[nH]c2ccccc12)C(=O)N1CCc2ccccc2C1,0,-1,-10,-12,x,x
CCOC(=O)Cn1c(=NC(=O)c2cc(=O)c3ccccc3o2)sc2cc(F)ccc21,0,5.1*,1,-3,0,3
Fc1ccccc1-c1nn2c(Cc3ccccc3)nnc2s1,0,8.2*,4,-3,0,-2
COc1cc(-c2nc3s/c(=C\c4ccccc4)c(=O)n3n2)cc(OC)c1OC,0,2,-3,5,x,x
O=[N+]([O-])c1c(Cl)cc(O)c2c1C1C=CCC1C(c1ccc(Cl)cc1)N2 (centres undefined),0,1,14,32,x,x
SMILES,FBW7 act,GPR151 ag,TEAD-YAP block,MITF inh,GPR151 confirm,GPR119 counter
CCOc1ccc(NC(=O)CC2(c3ccc(OC)cc3)C(=O)c3ccccc3C2=O)cc1,1,5.4*,12,13,2,5
Cc1ccc(CNc2ncnc3c2c(-c2ccccc2)cn3-c2ccc(Cl)cc2)cc1,0,8.4*,-1,-11,0,-2
O=C(CN1CC(=O)Oc2ccccc21)NCC1CCCO1 (centres undefined),0,13*,-18,3,-1,-9
COC(=O)C1=CN(C2CC2)C=C(C(=O)OC)C1c1cccc(OC)c1,0,5.5*,4,-14,1,13
Cc1cc(Cl)ccc1OCC(=O)Nc1ccc(Cl)cn1,0,0,-29,9,x,x
Cc1nc2ccccc2c(=O)n1NC(=O)CN1C(=O)C2CC=CCC2C1=O (centres undefined),0,-1,-1,-9,x,x
CC(=O)Nc1ccc(Nc2ccc([N+](=O)[O-])c3nonc23)cc1,0,-1,-2,-4,x,x
COC(=O)c1cn(CC(=O)OCc2ccc(C#N)cc2)c2ccccc12,0,0,-1,-1,x,x
N#CC1=C(N)N(c2cccc(C(F)(F)F)c2)C2=C(C(=O)CCC2)C1c1ccc2c(c1)OCO2 (centres undefined),0,5.0*,-5,11,1,8
Cc1ccc(C(=O)Nc2cccc(C(F)(F)F)c2)o1,0,7.1*,-5,19,1,11
O=C(COc1ccccc1)NC(c1ccccc1)c1cc(Cl)c2cccnc2c1O (centres undefined),0,-1,-5,0,x,x
CCOC(=O)c1c(N)c(C#N)cn1-c1ccccc1,0,8.6*,-12,10,-1,-10
O=C(CN1C(=O)C2C3CCC(C3)C2C1=O)Nc1ccc(-c2ccccc2)cc1 (centres undefined),0,-1,1,1,x,x
NC(=O)c1ccc(-c2nc3ccc(C(=O)NCCOc4ccccc4)cc3s2)cc1,0,5.7*,-33,-2,0,-3
CCOC(=O)c1sc(NC(=O)CSc2nnc(CNC(=O)c3ccc(C)c([N+](=O)[O-])c3)n2C2CCCCC2)c(C(=O)OCC)c1C,0,0,-14,19,x,x
CSc1ccccc1Nc1ncnc2c1cnn2-c1ccccc1,0,2,-27,-3,x,x
CC(C)CCNC(=O)C1CCC(=O)N1C(C)C (centres undefined),0,5.2*,-6,8,1,4
CCOc1cc(C2C(C(=O)OCC(C)C)=C(C)NC3=C2C(=O)CC(c2ccc(Cl)cc2)C3)cc(Br)c1O (centres undefined),1,1,16,22,x,x
COc1ccc(C(=O)COC(=O)c2ccccc2[N+](=O)[O-])cc1,0,-7,2,32,x,x
O=C(NCc1ccc(Cl)cc1)C1CCC(Cn2c(=S)[nH]c3ccsc3c2=O)CC1 (centres undefined),0,7.0*,-4,6,1,14
CCc1cc2c(=O)c(-c3ccc4c(c3)OCCO4)coc2cc1OC(C)C(=O)OC (centres undefined),1,6.8*,4,4,3,-1
O=S(=O)(Cc1ccc2c(c1)OCO2)c1ccc2ccccc2c1,0,5.8*,-7,12,0,-12
c1ccc(-n2cnc3c(Nc4ccc(N5CCOCC5)cc4)nc(Nc4ccc5ncccc5c4)nc32)cc1,0,1,4,-1,x,x
Cc1oc(-c2ccccc2Cl)nc1CSCC(=O)NC(C)(C)C,0,5.2*,-23,5,1,-1

# Source: PubChem BioAssay
